Source: the supplement of paper PMC9694430

How the values were obtained:
Assay in all cases: thermal shift delta Tm vs DMSO control; higher = stronger stabilization (binding)
Conditions in all cases: 12.5 µM; protein concentration 2 µM
LOC_OS02G45750-cb003 = system: LOC_OS02G45750-cb003
In short: (§1)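 Rice kinase domain constructs, made in E. coli and purified, were placed in 96-well plates at 2 μM in 19.5 μl of 100 mM potassium phosphate pH 7.5, 150 mM NaCl, 10% glycerol and 5 × SYPRO Orange, with compound in DMSO. A temperature ramp from 25°C to 95°C at 0.05°C/s was used for differential scanning fluorimetry. The melting temperature shift is a triplicate mean compared with DMSO-only protein, derived from Boltzmann fits.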

LOC_OS02G54510-cb004 = system: LOC_OS02G54510-cb004
In short: as §1

LOC_OS03G04050-cb001 = system: LOC_OS03G04050-cb001
In short: as §1

LOC_OS03G12390-cb001 = system: LOC_OS03G12390-cb001
In short: as §1

LOC_OS03G27990-cb004 = system: LOC_OS03G27990-cb004
In short: as §1

LOC_OS03G50450-cb001 = system: LOC_OS03G50450-cb001
In short: as §1

LOC_OS03G50810-cb003 = system: LOC_OS03G50810-cb003
In short: as §1

LOC_OS04G35114-cb001 = system: LOC_OS04G35114-cb001
In short: as §1

LOC_OS04G38480-cb003 = system: T1, LOC_OS04G38480-cb003
T1 sequence (whole entry): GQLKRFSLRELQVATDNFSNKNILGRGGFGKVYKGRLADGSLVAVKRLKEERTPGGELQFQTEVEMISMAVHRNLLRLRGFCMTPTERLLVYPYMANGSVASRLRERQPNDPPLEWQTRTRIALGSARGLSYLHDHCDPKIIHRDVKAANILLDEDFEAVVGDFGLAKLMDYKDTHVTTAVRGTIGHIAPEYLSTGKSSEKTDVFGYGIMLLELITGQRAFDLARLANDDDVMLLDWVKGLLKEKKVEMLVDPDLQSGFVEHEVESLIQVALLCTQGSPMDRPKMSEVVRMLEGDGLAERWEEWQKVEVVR
In short: as §1

LOC_OS04G41100-cb001 = system: T2, LOC_OS04G41100-cb001
T2 sequence (whole entry): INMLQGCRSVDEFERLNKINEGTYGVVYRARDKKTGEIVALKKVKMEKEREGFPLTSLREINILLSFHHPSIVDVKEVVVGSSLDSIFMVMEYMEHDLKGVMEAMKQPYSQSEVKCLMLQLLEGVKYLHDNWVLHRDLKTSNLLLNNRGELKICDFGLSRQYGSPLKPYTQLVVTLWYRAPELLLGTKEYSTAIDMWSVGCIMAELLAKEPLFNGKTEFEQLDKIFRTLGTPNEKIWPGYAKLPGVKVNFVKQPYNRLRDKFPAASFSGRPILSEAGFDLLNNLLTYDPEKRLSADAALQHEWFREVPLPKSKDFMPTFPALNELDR
In short: as §1
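Also: purified Escherichia coli-expressed rice kinase domain construct.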

Structure (SMILES)	thermal shift delta Tm (LOC_OS02G45750-cb003) [°C]	thermal shift delta Tm (LOC_OS02G54510-cb004) [°C]	thermal shift delta Tm (LOC_OS03G04050-cb001) [°C]	thermal shift delta Tm (LOC_OS03G12390-cb001) [°C]	thermal shift delta Tm (LOC_OS03G27990-cb004) [°C]	thermal shift delta Tm (LOC_OS03G50450-cb001) [°C]	thermal shift delta Tm (LOC_OS03G50810-cb003) [°C]	thermal shift delta Tm (LOC_OS04G35114-cb001) [°C]	thermal shift delta Tm (LOC_OS04G38480-cb003) [°C]	thermal shift delta Tm (LOC_OS04G41100-cb001) [°C]
COc1cc2c(c(OC)c1OC)-c1c(cc3c(c1OC)OCO3)CC(C)C(C)C2 (stereo not given) [Schisandrin B (Sch B)]	-0.1	-0.01	0.81	0.12	0.05	0.76	0.12	0.63	0.75	0.48
O=C(NCc1cccc(O)c1)Nc1nc(-c2ccncc2)cs1	-1.72	0.56	1.15	0.54	1.06	0.51	0.05	1.65	0.86	0.95
C[C@@H](NC(=O)c1ncnc(N)c1Cl)c1ncc(C(=O)Nc2cc(C(F)(F)F)c(Cl)cn2)s1	0.64	6.43	0.36	0.49	0.28	0.42	-0.01	0.39	0.76	0.71
COc1cc2nccc(Oc3ccc(NC(=O)C4(C(=O)Nc5ccc(F)cc5)CC4)cc3)c2cc1OC	1.97	1.19	0.5	0.4	0.27	0.3	0.76	1.45	2.61	0.93
CN1CCN(c2ccc(-c3ccncc3-c3cc(F)c(O)c(F)c3)cc2)CC1	0.61	0.42	0.42	-0.07	0.3	0.59	0.5	1.01	1.07	0.43
Cc1cc(CN2CCN(c3c(Br)cnc4nc(-c5ccc(N6CCN(C)CC6)cc5)[nH]c34)CC2)no1	11.1	0.56	0.42	2.08	1.47	4.97	4	3.09	2.28	0.48
N#CC[C@H](C1CCCC1)n1cc(-c2ncnc3[nH]ccc23)cn1	0.42	1.39	0.15	2.16	0.41	0.17	0.46	0.65	1.14	0.66
CC(C)(O)CNc1ncc(-c2ccnc(Nc3ccncc3)n2)c(CC2CC2)n1 [VPS34 inhibitor 1 (Compound 19, PIK-III analogue)]	2.27	0.29	0.5	0.77	0.32	0.37	0.9	1.51	1.97	0.43
COc1ccc(F)c(F)c1C(=O)c1cnc(NC2CCN(S(C)(=O)=O)CC2)nc1N	1.63	-0.08	0.26	-0.05	0.19	0.18	0.05	0.62	1.07	0.79
Nc1nc2cc(-c3ccc4ncc(C(=O)N5CCOCC5)n4c3)ccc2o1 [Serabelisib (INK-1117,MLN-1117,TAK-117)]	1.65	0.12	0.57	0.22	0.37	0.93	0.42	1.85	0.6	0.51
Cc1[nH]c(/C=C2\C(=O)Nc3ccc(S(=O)(=O)N(C)c4cccc(Cl)c4)cc32)c(C)c1C(=O)N1CCN(C)CC1	0	0.59	0.42	2.96	0.14	-0.1	0	7.25	5.89	0.68
Cn1c(=O)c(Oc2ccc(F)cc2F)cc2cnc(NC(CCO)CCO)nc21	0.76	0.53	0.43	-0.19	0.49	0.26	0.46	0.71	0.93	0.09
CCc1cnn2c(NCc3ccc[n+]([O-])c3)cc(N3CCCC[C@H]3CCO)nc12	0.58	0.19	0.27	1.31	0.33	0.63	0.67	0.57	0.56	0.68
COC(=O)c1ccc2c(c1)NC(=O)/C2=C(\Nc1ccc(N(C)C(=O)CN2CCN(C)CC2)cc1)c1ccccc1 [Nintedanib (BIBF 1120)]	2.59	0.74	0.2	2.83	1.25	0.03	2.2	6.69	0.23	0.7
N#CC1(c2ccc(NC(=O)c3cccnc3NCc3ccncc3)cc2)CCCC1 [Apatinib]	0.45	1.36	0.07	-0.19	0.11	0.69	0.22	0.72	0.83	0.11
CCCCCCCCCCCCc1ccc(S(=O)(=O)Nc2nncs2)cc1	-1.65	-0.17	0.7	-0.22	0.29	-0.07	-0.06	0.41	0.58	0.45
CC(=O)O/N=C1/C(c2c(O)[nH]c3cc(Br)ccc23)=Nc2ccccc21 [BIO-acetoxime]	9.18	2.31	1.28	-0.22	0.36	-0.71	5.4	5.86	-0.03	0.88
Cc1cc(Nc2nc(N[C@@H](C)c3ccc(F)cc3)c(C#N)cc2F)n[nH]1	4.55	2.52	0.11	4.41	0.57	1.39	4.44	1.88	2.31	1.28
N#CCNC(=O)c1ccc(-c2ccnc(Nc3ccc(N4CCOCC4)cc3)n2)cc1 [Momelotinib (CYT387)]	7.23	1.25	0.41	2.09	0.29	1.99	2.03	3.88	3.2	2.25
CC(C)n1ncnc1-c1cn2c(n1)-c1ccc(O[C@@H](C)C(N)=O)cc1OCC2	0.39	0.04	0.37	0.09	0.14	0.37	0.53	0.71	0.74	0.13
